In PubChem BioAssay (NCI):
About 83,000 compounds went through this panel and 20% of them were active in at least one assay; those are over-represented in the sample as a whole.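 Cells were grown in 96-well plates and exposed to the test compound at a single concentration for 48 hours; results are reported as percent growth, with values below 10 considered active.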 Activity calls are given as the source filed them.

system: A549/ATCC NSCLC; assay: NCI-60 one-dose screen, 48 h (100 = growth as untreated, 0 = no growth, -100 = all killed); conditions: 10 µM unless noted

SMILES	growth
C[PH+](c1nc2ccccc2nc1[PH+](C)C(C)(C)C)C(C)(C)C.C[PH+](c1nc2ccccc2nc1[PH+](C)C(C)(C)C)C(C)(C)C.[Au+].[Cl-] (stereo unspecified)	-73.8% (active)
CN(C)CCNC(=O)c1cc2c3cc(Cl)ccc3[nH]c2c2ncccc12	9.53% (active)
CNC(=O)c1ccccc1Oc1nc(Nc2cc(OC)c(OC)c(OC)c2)ncc1Br	46.4% (inactive)
O=C(c1ccccc1)c1ccc(C2CCCCC2)cc1	98% (inactive)
CCCCCCCC[C@@H]1N[C@@H](C(=O)OC)Cc2c1[nH]c1ccccc21	104% (inactive)
Cc1cc(N2CCCCC2)cc(C)c1-c1csc(NC(=O)c2ccncc2)n1	49.1% (inactive)
Cc1nc2sc(C(=O)Nc3ccc(Br)cc3)c(N)c2cc1C(O)c1ccccc1 (stereo unspecified)	64.4% (inactive)
CCN(CC)CC(O)COc1c(Br)c(Br)c(Br)c2c1OC(C)(C)C2 (stereo unspecified)	132% (inactive)
Cc1cccc(CNc2c3ccccc3nc3ccccc23)c1	22.6% (inactive)
Fc1cc2c(cc1Cl)N(c1ncnc3ccc(-c4ccc5n[nH]nc5c4)cc13)CC2	77.5% (inactive)
CC/C(=C(/c1ccc(Cl)cc1)c1ccc(OCCN(C)C)cc1)c1ccc(Cl)cc1	61.2% (inactive)
Cn1cc(-c2nonc2-c2cn(C)c3ccccc23)c2ccccc21	21.8% (inactive)
COC12C=C/C(=C(/C(=O)OCc3ccncc3)C(=O)CCCCCCCCC3(OC)C=C/C(=C(/C(=O)OCc4ccncc4)C(=O)CCCCCCCC1)O3)O2	9.15% (active)
COc1cc2ncnc(Nc3ccc(F)c(Cl)c3)c2cc1OCC(=O)N1CCN(c2ccccc2)CC1	82.9% (inactive)
COc1ccc(/C=C(\C#N)n2nnc3cc(Cl)ccc32)cc1	14.4% (inactive)
COc1ccc(C(=O)/C=C/c2c(C(F)(F)F)nc3ccccn23)cc1OC	43.1% (inactive)
CCN(C)S(=O)(=O)Nc1cccc(Nc2ncnc3cc(NC(=O)CCl)ccc23)c1Cl	18.5% (inactive)
Cc1c2cnccc2c(C)c2c1c1cc(C#N)ccc1n2C	-19.8% (active)

SMILES	growth
CN(C)CC(C)(C)C(=O)/C=C/c1ccccc1	0.382% [25 µM] (active)
O=CN1N=C(c2cccc(Nc3ccnc4cc(Cl)ccc34)c2)CC1c1ccccc1 (stereo unspecified)	21.3% (inactive)
O=C(Nc1ccc(Oc2cccc(Cl)c2)c(Cl)c1)c1cnccn1	23.9% (inactive)
O=c1[nH]c(Cc2nc3ccccc3s2)nc2cc(Br)ccc12	61% (inactive)
C#CCNC(=O)[C@H](CC)[C@H]1CC[C@H](C)[C@H]([C@@H](C)[C@H](O)[C@H](C)C(=O)[C@H](CC)C2O[C@]3(C=CC(=O)[C@]4(CC[C@@](C)([C@H]5CC[C@](O)(CC)[C@H](C)O5)O4)O3)[C@H](C)C[C@@H]2C)O1 (stereo partly specified)	44% (inactive)
O=C(Nc1ccc(Oc2cccc(F)c2)c(Cl)c1)c1cccnc1	35.5% (inactive)
CS(=O)(=O)Nc1cc(-c2ccc3ncnc(Nc4ccc5c(cnn5Cc5ccc(F)cc5)c4)c3c2)cnc1Cl	78.7% (inactive)
COC1=CC(c2ccc[nH]2)=N/C1=C\c1[nH]c(C)c(C)c1CCC(=O)OCc1ccccc1	10.1% (inactive)
CC(C)(C)CC(C)(C)NC(=O)Nc1ncccc1OCc1ccccc1	89.8% (inactive)
Nc1nc2ccccc2c2c1S(=O)(=O)c1ccc(Cl)cc1C2=O	46.8% (inactive)
CCOC(=O)C/C(=N\Nc1cc(=O)[nH]c2ccc(Br)cc12)C(=O)OCC	106% (inactive)
COc1cc(-c2csc(NC(=O)c3ccc(N4CCOCC4)c(C(F)(F)F)c3)n2)cc(OC)c1OC	31.9% (inactive)
Oc1c(Br)cc(Br)c2ccc(Cn3cc(-c4ccc(C(F)(F)F)cc4)nn3)nc12	103% (inactive)
C#CCOc1ccc2ncnc(Nc3ccc(NC(=O)C=C)cc3)c2c1	80% (inactive)
CCn1cc(C(=O)O)c(=O)c2cc(F)c(N3CCN(CC(=O)Nc4ccc(S(=O)(=O)Nc5nccc(C)n5)cc4)C(C)C3)c(F)c21 (stereo unspecified)	111% (inactive)
O=C(Nc1cccc(-c2ccc(N3CCOCC3)nn2)c1)Nc1cccc(C(F)(F)F)c1	56.4% (inactive)
CSc1nc2ncc([N+](=O)[O-])c(=O)n2[nH]1	101% (inactive)
COc1cc2ncnc(Nc3ccc(S(=O)(=O)Nc4cc(C)on4)cc3)c2cc1OCCCN1CCN(c2ccc(F)cc2)CC1	101% (inactive)
